About 37,000 (12%) of roughly 300,000 compounds were called active. Only a selection was taken, and actives are over-represented in it overall. Values without a mark were called inactive. Cut-off read from the data, not from the text of the source: active = max response mostly above about 13% (no sharp cut-off); inactive = mostly below about 14%.
Assay: Cycloheximide Counterscreen for Small Molecule Inhibitors of Shiga Toxin; note: read at 38.3 µM for the half of the compounds with a filed dose; 0% is about no effect
Details: cell reporter, cycloheximide protein synthesis inhibition counterscreen; active compounds read high

Q: Which max response does the source give for `O=C(Nc1ccncc1)c1ccccc1[N+](=O)[O-]` here?
A: The max response was -7.9%.

Q: For `COc1ccc(C(=O)NC(C)Cn2nc(C)cc2C)cc1OC1CCN(C(C)=O)CC1` (stereo not given), which max response is on record?
A: The max response was -1.29%.

Q: For `COCCCNC(NC(=O)c1ccc(OC)cc1)C(Cl)(Cl)Cl` (stereo not given), which max response is on record?
A: The max response was -1.44%.

Q: For `CCCc1c(C(=O)Nc2ccc(F)cc2)cnn1-c1ccccc1`, which max response is on record?
A: The max response was 33.4% (active).

Q: For `CC(=O)c1cnc(SCCN2C(=O)c3ccccc3C2=O)nc1C`, which max response is on record?
A: The max response was 6.2%.

Q: With `CCOC(=O)c1ccccc1NC(=O)CSc1nc2ccccc2c(=O)[nH]1` as the compound, how does the max response read?
A: Its max response is -3.39%.

Q: Which max response does the source give for `Nc1nc(SC23CC4CC(CC(C4)C2)C3)ns1` here?
A: Its max response is -2.92%.

Q: With `Cc1cc(C)cc(C(=O)N(CCc2ccccc2)C2=CC3CCC(C2)N3C)c1` (stereo not given) as the compound, how does the max response read?
A: Its max response is 3.92%.

Q: For `COc1ccc(-c2nn(-c3ccccc3)cc2/C=C2/SC(=S)N(CCCC(=O)O)C2=O)c(C)c1`, which max response is on record?
A: Its max response is -2.33%.

Q: For `CCOc1ccc2nc(Cl)c(C3CC(c4ccccc4)=NN3C(=O)c3cccs3)cc2c1` (stereo not given), which max response is on record?
A: The max response was -1.42%.

Q: With `O=C(O)/C=C/C(=O)Nc1ccc(F)cc1F` as the compound, how does the max response read?
A: Its max response is 7.97%.

Q: With `CCOc1ccc(C(=O)Nc2cccc(SC)c2)cc1` as the compound, how does the max response read?
A: The max response was 43.4% (active).

Q: Which max response does the source give for `CC(C)(C)OC(=O)N/N=C/c1cn(-c2ccccc2)nc1-c1cccnc1` here?
A: Its max response is 17%.

Q: With `Cc1ccc(C)c(N2CCN(C(=O)CCCn3c(=O)c4cccn4c4cccnc43)CC2)c1` as the compound, how does the max response read?
A: Its max response is -1.51%.

Q: With `Cc1ncn2cc(-c3ccc(Cl)cc3Cl)[nH]c(=O)c12` as the compound, how does the max response read?
A: Its max response is 8.02%.

Q: For `O=C(O)/C=C/c1cn(Cc2ccccc2)nc1-c1cccs1`, which max response is on record?
A: Its max response is 0.958%.

Q: For `CCCC(=O)n1nc(-c2ccccc2)nc1N`, which max response is on record?
A: The max response was -1.34%.

Q: Which max response does the source give for `CN(C(=O)CCNC(=O)Cn1ccc2ccccc2c1=O)c1ccc(Br)cc1` here?
A: The max response was -6.96%.

Q: Which max response does the source give for `COc1cc(/C=C/C(=O)O)cc(S(=O)(=O)Nc2ccccc2SC)c1OC` here?
A: Its max response is -2.09%.

Q: With `Cc1cc(N=Nc2ccc3ccccc3c2)ccc1O` as the compound, how does the max response read?
A: Its max response is 46.6% (active).

Q: Which max response does the source give for `Cc1ccc(C(=O)CNc2ccc(F)cc2)cc1` here?
A: Its max response is 13.3% (active).

Q: Which max response does the source give for `Cc1ccc(Cl)cc1NC(=O)COC(=O)CC(C)(C)C` here?
A: The max response was -0.256%.

Q: Which max response does the source give for `O=C(CSc1ncnc2c1cnn2CCc1ccccc1)Nc1ccc(F)cc1` here?
A: Its max response is 2.37%.

Q: For `O=C(NCc1ccco1)/C(=C/c1ccco1)NC(=O)c1ccccc1`, which max response is on record?
A: Its max response is -7.97%.

Q: With `O=C(NNS(=O)(=O)c1ccc(F)cc1)c1ccc([N+](=O)[O-])cc1Cl` as the compound, how does the max response read?
A: The max response was -3.45%.

Q: For `O=C(CCl)NNc1nc(-c2ccccc2)c2cc(Cl)ccc2n1`, which max response is on record?
A: The max response was -5.34%.

Q: With `COc1ccc(CN2CN(C3CCCC3)CSC2=S)cc1` as the compound, how does the max response read?
A: Its max response is 3.32%.

Q: With `COCc1ccc(C(=O)NC2CC(C)(C)Cc3c2cnn3-c2ccc(C)cc2)o1` (stereo not given) as the compound, how does the max response read?
A: Its max response is 4.44%.

Q: Which max response does the source give for `COc1ccc(OCc2cccc(C(=O)N3CCCC3)c2)cc1` here?
A: Its max response is 59.3% (active).

Q: For `CCN(c1ccc2c(c1)OCO2)S(=O)(=O)c1cc(Br)cc2c1N(C(=O)C1CC1)CC2`, which max response is on record?
A: The max response was 10.1%.

Q: Which max response does the source give for `O=C(CCc1ccccc1)Nc1ncc([N+](=O)[O-])s1` here?
A: Its max response is 60.9% (active).

Q: With `Nc1ccccc1SCc1cc([N+](=O)[O-])cc2c1OCOC2` as the compound, how does the max response read?
A: The max response was 24.7% (active).

Q: Which max response does the source give for `COCc1nnc(NC(=O)CS(=O)(=O)Cc2ccccc2)s1` here?
A: The max response was 5.49%.

Q: Which max response does the source give for `Cc1ccc(Nc2nc(Cl)c(C=O)s2)cc1` here?
A: The max response was 46% (active).

Q: With `O=C(NCCc1ccc(Cl)cc1Cl)c1cc([N+](=O)[O-])c[nH]c1=O` as the compound, how does the max response read?
A: The max response was -5.02%.

Q: For `COc1ccc(SCc2noc(C(=O)NCC3CCCO3)c2C(=O)O)cc1` (stereo not given), which max response is on record?
A: Its max response is -3.22%.

Q: With `COc1cccc(NC(=S)N(CCc2c(C)[nH]c3ccccc23)Cc2ccco2)c1` as the compound, how does the max response read?
A: Its max response is -1.95%.

Q: For `COc1ccc(NC(=O)COc2ccc(C(=O)c3ccc(F)cc3)cc2)cc1S(N)(=O)=O`, which max response is on record?
A: The max response was -1.97%.

Q: With `Cc1ccc(-c2noc(CC(c3ccccc3)c3ccccc3)n2)cc1` as the compound, how does the max response read?
A: Its max response is 11%.

Q: For `C=C(C)C1CC=C(C)C(O)C1` (stereo not given), which max response is on record?
A: Its max response is 7.86%.

Q: With `COc1ccc(N2CCN(C(=S)Nc3ccc(S(N)(=O)=O)cc3)CC2)cc1` as the compound, how does the max response read?
A: The max response was -1.06%.

Q: For `C[n+]1ccc(C(=O)NCc2ccccc2)cc1`, which max response is on record?
A: The max response was -2.14%.

Q: For `COc1ccc(CCNC2=C(Cl)C(=O)N(Cc3ccccc3)C2=O)cc1OC`, which max response is on record?
A: The max response was 5.5%.

Q: Which max response does the source give for `Cc1ccc2cc(/C=N/NC(=O)[C@@H]3CCCN3)c(Cl)nc2c1` here?
A: Its max response is 12.2%.

Q: For `CN1C(=O)c2ccc(NC(=O)C3CCCCC3)cc2C1=O`, which max response is on record?
A: The max response was 1.88%.

Q: With `Cc1ccsc1/C=N/NC(=O)Cc1cc(=O)[nH][nH]1` as the compound, how does the max response read?
A: The max response was 4.08%.

Q: For `c1ccc(-c2cn3c(n2)CCc2ccc4cccnc4c2-3)cc1`, which max response is on record?
A: The max response was 11.1%.

Q: With `Cc1ccc(-c2cc(C(=O)NCc3cn(C)nc3C)c3cc(Br)ccc3n2)cc1` as the compound, how does the max response read?
A: The max response was 13.1% (active).

Q: With `O=C(c1cc2sccc2n1Cc1ccc(F)cc1)N1CCc2ccccc21` as the compound, how does the max response read?
A: The max response was 16.9% (active).

Q: Which max response does the source give for `O=C(Nc1cccc(Cl)c1)Nc1ccccc1NS(=O)(=O)c1cccs1` here?
A: The max response was 11% (active).

Q: For `O=C(CN1C(=O)c2ccccc2S1(=O)=O)NC1CCCCC1`, which max response is on record?
A: Its max response is 3.93%.

Q: With `CCCCSc1nc2ccccc2[nH]1` as the compound, how does the max response read?
A: Its max response is 30.4% (active).

Q: For `O=C(CN1CCN(c2ccccn2)CC1)Nc1ccc(Br)cc1`, which max response is on record?
A: Its max response is -4.91%.

Q: For `COc1cccc(N(C(=O)c2snc(C(N)=O)c2N)C(C(=O)NCC2CCCO2)c2c[nH]c3ccccc23)c1` (stereo not given), which max response is on record?
A: The max response was -2.27%.

Q: Which max response does the source give for `Cc1cc(=O)n2nc(N3CCCC(C(=O)NCc4ccc(Cl)cc4)C3)sc2n1` (stereo not given) here?
A: The max response was -2.2%.

Q: Which max response does the source give for `COc1ccccc1CC(=O)NCCc1c[nH]c2ccccc12` here?
A: The max response was 5.67%.

Q: With `O=C(COC(=O)c1c2c(nc3ccccc13)CCCC2)c1ccc(Br)s1` as the compound, how does the max response read?
A: Its max response is 25% (active).

Q: Which max response does the source give for `COc1cc(C(=O)N2CCN(C)CC2)cc(OC)c1OC` here?
A: The max response was -1.54%.

Q: With `CC(C)(C)NC(=O)NC(=O)COC(=O)Cc1ccc(Cl)cc1Cl` as the compound, how does the max response read?
A: Its max response is 2.66%.

Q: Which max response does the source give for `CSc1ccc(C#N)cc1NC(=O)c1ccc(Cl)cc1` here?
A: Its max response is 6.79%.

Reference: PubChem BioAssay AID2314 (National Center for Advancing Translational Sciences (NCATS), 2010)
